# A number with no mark means an inactive call. Inconclusive results are not listed. Entries that show only a call come without a potency. Activity calls are given as the source filed them. Unless noted, calls come from the whole dose curve; as a rule, active = well fitted curve in the direction sought with a large enough effect in the repeat runs; inconclusive = weak or mixed curves; inactive = no such curve, though single readings can be large; an effect the other way counts as inactive or inconclusive.
# Legend:
# [1] = qHTS assay to identify small molecule antagonists of the estrogen related receptor (ERR) signaling pathway from Tox21 library - cell viability counter screen (AID 1224834); note: nearly all actives have a fitted effect of over 30% in size; note: potency is the fitted concentration of half-maximal effect
# Outline: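 Seeded ERR cells were rested 6 h at 37 C/5% CO2 before compounds, positive and negative controls or DMSO were added. Incubation continued for 17.5 h, and viability was then quantified by CellTiter-Fluor fluorescence.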
# [2] = target: Luciferin 4-monooxygenase (Photinus pyralis) (UniProt P08659); test: qHTS assay to identify small molecule inhibitors of firefly luciferase (AID 1224835); note: nearly all actives have a fitted effect of over 25% in size; note: potency is the fitted concentration of half-maximal effect
# Luciferin 4-monooxygenase (Photinus pyralis), sequence (P08659 whole entry, looked up): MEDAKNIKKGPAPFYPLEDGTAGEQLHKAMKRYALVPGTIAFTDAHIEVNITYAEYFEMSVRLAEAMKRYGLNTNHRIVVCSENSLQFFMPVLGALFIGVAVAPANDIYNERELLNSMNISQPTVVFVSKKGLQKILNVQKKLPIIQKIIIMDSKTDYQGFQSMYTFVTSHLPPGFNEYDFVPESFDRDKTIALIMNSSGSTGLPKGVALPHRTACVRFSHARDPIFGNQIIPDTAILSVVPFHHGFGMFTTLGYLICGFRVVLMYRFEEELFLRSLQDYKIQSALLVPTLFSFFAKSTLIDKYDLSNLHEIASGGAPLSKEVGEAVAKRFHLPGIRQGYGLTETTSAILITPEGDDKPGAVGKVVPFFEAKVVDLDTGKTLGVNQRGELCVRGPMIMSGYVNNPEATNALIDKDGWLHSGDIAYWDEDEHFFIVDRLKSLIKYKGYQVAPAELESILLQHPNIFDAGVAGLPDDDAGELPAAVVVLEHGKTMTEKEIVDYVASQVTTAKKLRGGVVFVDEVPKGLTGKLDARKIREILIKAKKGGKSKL
# Outline: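 Inhibition of purified Photinus luciferase is measured by luminescence. Substrate levels (D-luciferin, ATP) sit at their KM values. Each compound is tested in a concentration series.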
# [3] = qHTS assay to identify small molecule agonists of the constitutive androstane receptor (CAR) signaling pathway - cell viability counter screen (AID 1224836); note: nearly all actives have a fitted effect of over 45% in size
# Outline: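 Fluorescence from CellTiter-Fluor indicates live cells after 23 h exposure. The human hepatoma line expresses hCAR and a CYP2B6-2.2kb reporter. Incubation medium contains 0.75 uM PK11195 (final).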
# [4] = qHTS assay to identify small molecule antagonists of the constitutive androstane receptor (CAR) signaling pathway - cell viability counter screen (AID 1224837); note: nearly all actives have a fitted effect of over 45% in size
# Outline: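 To flag cytotoxic false antagonists, HepG2 hCAR/CYP2B6-2.2kb cells were treated 23 hr with 15-concentration compound series and 50 nM CITCO at 37 C/5% CO2; CellTiter-Fluor fluorescence was the measured end point.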
# [5] = target: Nuclear receptor subfamily 1 group I member 3 (Homo sapiens) (UniProt Q14994); test: qHTS assay to identify small molecule antagonists of the constitutive androstane receptor (CAR) signaling pathway (AID 1224838);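 note: HepG2 cells stably expressing hCAR with CYP2B6 luciferase reporter stimulated by CITCO; nearly all actives have a fitted effect of over 40% in size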
# Nuclear receptor subfamily 1 group I member 3 (Homo sapiens), sequence (Q14994 whole entry, looked up): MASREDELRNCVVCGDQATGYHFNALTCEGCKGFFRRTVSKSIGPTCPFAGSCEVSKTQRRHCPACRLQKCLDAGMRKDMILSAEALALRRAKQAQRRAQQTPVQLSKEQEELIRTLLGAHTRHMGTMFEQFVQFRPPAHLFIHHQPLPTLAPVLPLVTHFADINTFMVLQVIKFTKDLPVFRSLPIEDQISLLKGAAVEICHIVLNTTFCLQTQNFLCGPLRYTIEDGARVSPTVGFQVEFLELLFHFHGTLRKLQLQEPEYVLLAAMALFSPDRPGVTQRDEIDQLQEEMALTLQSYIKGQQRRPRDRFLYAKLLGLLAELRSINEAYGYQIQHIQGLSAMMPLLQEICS
# Outline: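 Human hepatoma HepG2 cells expressing hCAR and a CYP2B6 promoter (2.2 kb) luciferase construct; compound titration (15 points) with 50 nM CITCO final, 24 h at 37 C/5% CO2; luminescence via ONE-Glo after 30 min at room temperature.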
# [6] = target: Nuclear receptor subfamily 1 group I member 3 (Homo sapiens) (UniProt Q14994); test: qHTS assay to identify small molecule agonists of the constitutive androstane receptor (CAR) signaling pathway (AID 1224839); note: nearly all actives have a fitted effect of over 15% in size; note: potency is the fitted concentration of half-maximal effect;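 for activation: HepG2 cells stably carrying human CAR and a CYP2B6 luciferase reporter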
# Outline: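 Stable hCAR/CYP2B6-2.2kb HepG2 line in DMEM with 10% FBS; compounds (15 concentrations) and 0.75 uM PK11195 final, 24 h at 37 C/5% CO2, then ONE-Glo luminescence after 30 min.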
# [7] = target: Thyrotropin receptor (Homo sapiens) (UniProt P16473); test: qHTS assay to identify small molecule agonists of the thyroid stimulating hormone receptor (TSHR) signaling pathway (AID 1224843; calls by dose curve; note: nearly all actives have a fitted effect of over 45% in size)
# Thyrotropin receptor (Homo sapiens), sequence (P16473 whole entry, looked up): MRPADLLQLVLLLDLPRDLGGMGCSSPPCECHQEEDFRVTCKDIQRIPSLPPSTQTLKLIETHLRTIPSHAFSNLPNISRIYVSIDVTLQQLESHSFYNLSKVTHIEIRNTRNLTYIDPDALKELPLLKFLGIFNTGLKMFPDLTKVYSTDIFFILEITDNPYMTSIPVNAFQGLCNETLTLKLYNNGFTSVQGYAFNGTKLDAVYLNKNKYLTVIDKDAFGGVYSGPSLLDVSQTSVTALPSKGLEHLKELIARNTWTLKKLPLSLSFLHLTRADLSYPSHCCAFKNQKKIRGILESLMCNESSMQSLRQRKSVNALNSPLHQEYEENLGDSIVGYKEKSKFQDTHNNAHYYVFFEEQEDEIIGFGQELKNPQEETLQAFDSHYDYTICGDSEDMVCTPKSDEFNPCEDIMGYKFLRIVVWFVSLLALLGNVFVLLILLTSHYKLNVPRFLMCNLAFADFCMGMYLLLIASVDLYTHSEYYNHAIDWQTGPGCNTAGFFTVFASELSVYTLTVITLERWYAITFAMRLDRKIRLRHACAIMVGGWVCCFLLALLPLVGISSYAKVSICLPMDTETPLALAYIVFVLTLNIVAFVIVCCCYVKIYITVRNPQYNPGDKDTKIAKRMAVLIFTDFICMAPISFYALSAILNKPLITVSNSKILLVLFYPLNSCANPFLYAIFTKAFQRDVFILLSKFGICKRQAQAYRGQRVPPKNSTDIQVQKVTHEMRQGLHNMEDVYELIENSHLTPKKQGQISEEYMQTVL
# Outline: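 A cell-based cAMP HTRF format was run in TSHR-transfected HEK293 cells, 800 per well. Treatment: 30 min, room temperature. Detection: 1 h with labelled cAMP and anti-cAMP cryptate. Concentration-response over 15 points, three replicates.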
# [8] = qHTS assay to identify small molecule agonists of the hypoxia (HIF-1) signaling pathway - cell viability counter screen (AID 1224844; calls by dose curve; note: nearly all actives have a fitted effect of over 50% in size)
# Outline: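 HRE-bla ME-180; 0.5% dFBS; cpd 17 h, 37C, 5% CO2; CellTiter-Glo lum., 30 min RT, post-FRET read, same wells.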
# [9] = qHTS assay to identify small molecule agonists of H2AX (AID 1224845; active = well fitted activation curve with a large enough effect in the signal ratio in the repeat runs, not every such curve was filed as active; the % refers to the signal ratio)
# Outline: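 Phospho-H2AX Ser139 measured by HTRF (ex 320 nm; em 665 and 620 nm) after 24 hr antibody incubation. Compounds, 15 concentrations, 0.76% DMSO, were applied to CHO-K1 cells for 3hr at 37C before lysis.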
# [10] = qHTS assay to identify small molecule agonists of H2AX - cell viability counter screen (AID 1224847; calls by dose curve; note: top concentration of the series differs between compounds; nearly all actives have a fitted effect of over 30% in size)
# Outline: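 Viability of CHO-K1 (wild type) cells after 3 hr compound exposure was measured by CellTiter-Glo luminescence.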
# [11] = qHTS RealTime-Glo MT Cell Viability Assay in HepG2 cells - 24 hour (AID 1224867); note: nearly all actives have a fitted effect of over 50% in size
# Outline: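 Real-time, nonlytic viability: 600 HepG2 cells/well mixed with NanoLuc enzyme plus prosubstrate; 5 h settle, compound (DMSO) added by pintool; luminescence monitored over 40 h at 37 C.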
# [12] = A CellTox Green Cytotoxicity Assay to monitor cytotoxicity in HEK293 cells - 0 hour (AID 1224869); note: nearly all actives have a fitted effect of over 50% in size
# Outline: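 Tox21 screen in HEK293: membrane-impermeant cyanine dye fluoresces on binding dead-cell DNA; compound pinned 5 h post-seeding, plates held at 37 C, signal read repeatedly through 40 h.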
# [13] = qHTS RealTime-Glo MT Cell Viability Assay in HepG2 cells - 40 hour (AID 1224870); note: nearly all actives have a fitted effect of over 50% in size
# Outline: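 Real-time viability: cells seeded at 600 per well together with NanoLuc and cell-permeant prosubstrate, compounds added after 5 h incubation. Luminescence tracked at 0, 8, 16, 24, 32 and 40 h of exposure.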
# [14] = qHTS RealTime-Glo MT Cell Viability Assay in HEK293 cells - 32 hour (AID 1224868)
# Outline: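 Cells + reagent dispensed (600 cells/well, HEK293) → 5 h at 37 C/5% CO2 → 23 nL compound in DMSO pinned → 40 h at 37 C → luminescence read at 0, 8, 16, 24, 32, 40 h.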
# [15] = qHTS assay to identify small molecule antagonists of the estrogen related receptor signaling pathway with the pleiotropic PPARgamma coactivator (PGC) from Tox21 10K library - cell viability counter screen (AID 1224840; active = well fitted cell-killing curve with a large enough effect in the repeat runs, not every such curve was filed as active; note: nearly all actives have a fitted effect of over 40% in size)
# Outline: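 Seeded PGC/ERR cells (2,000/well, 6 h, 37 C/5% CO2) get compound by pin tool; 17.5 h incubation at 37 C; CellTiter-Fluor added, 30 min, fluorescence measured.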
# [16] = qHTS assay to identify small molecule antagonists of the estrogen related receptor signaling pathway with the pleiotropic PPARgamma coactivator (PGC) from Tox21 10K library (AID 1224841; call rule not given here; note: potency is the fitted concentration of half-maximal effect)
# Outline: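 Test chemicals dissolved in DMSO were applied to pre-incubated (6 h) PGC/ERR cells at 2,000 cells/well for an 18 h, 37 C treatment; reporter luminescence was then read using One-Glo.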
# [17] = qHTS assay to identify small molecule agonists of the estrogen related receptor signaling pathway with the pleiotropic PPARgamma coactivator (PGC) from Tox21 10K library (AID 1224842); note: nearly all actives have a fitted effect of over 15% in size
# Outline: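 Luminescence from One-Glo (30 min, room temperature) measured after PGC/ERR cells had 18 h at 37 C with pinned compound (23 nL in DMSO). Cells had been seeded at 2,000 per well and pre-incubated 6 h.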
# [18] = qHTS assay to identify small molecule agonists of the hypoxia (HIF-1) signaling pathway (AID 1224846; active = well fitted activation curve with a large enough effect in the signal ratio in the repeat runs, not every such curve was filed as active; the % refers to the signal ratio)
# Outline: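 Reporter induction in HRE-bla ME-180 cells is taken as agonism: cells sit 5 hrs after plating, receive compounds or DMSO only, incubate 17 hrs at 37C under 5% CO2, and are loaded with CCF4-AM for beta-lactamase FRET measurement.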
# [19] = qHTS assay to identify small molecule agonists of the estrogen related receptor (ERR) signaling pathway from Tox21 library (AID 1224849; calls by dose curve; note: nearly all actives have a fitted effect of over 15% in size); settings: ERR reporter cell line, ONE-Glo luciferase, 18 h; at 92.4 µM (top of the series) unless noted
# Outline: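 Tox21 compounds tested for ERR agonism in an NTP reporter cell line: 18 h treatment at 37 C, then ONE-Glo luminescence.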
compound,measurement,setting,value
C=CCOC(=O)/C=C\C(=O)OCC=C,Potency,[1],inactive
same,Potency,[2],inactive
same,Potency,[3],inactive
same,Potency,[4],inactive
same,Potency,[5],inactive
same,Potency,[6],inactive
same,Potency,[7],inactive
same,Potency,[8],inactive
same,Potency,[9],inactive
same,Potency,[10],inactive
same,Potency,[11],inactive
same,Potency,[12],inactive
same,Potency,[13],inactive
CC(=N\O)/C(C)=N/O,Potency,[1],inactive
same,Potency,[2],inactive
same,Potency,[3],inactive
same,Potency,[4],inactive
same,Potency,[5],inactive
same,Potency,[6],inactive
same,Potency,[7],inactive
same,Potency,[8],inactive
same,Potency,[9],inactive
same,Potency,[10],inactive
same,Potency,[11],inactive
same,Potency,[14],inactive
same,Potency,[12],inactive
same,Potency,[13],inactive
CCCCCCCCCCCCCCCCBr,"viability change, negative = cytotoxic",[1],0.749% [at 19 µM]
same,"activity change, negative = inhibition",[2],1.26% [at 23.6 µM]
same,"viability change, negative = cytotoxic",[3],0.618% [at 19 µM]
same,"activity change, negative = cytotoxicity",[4],-0.0926% [at 19 µM]
same,activation,[6],-0.821% [at 19 µM]
same,"viability change, negative = cytotoxic",[15],7.8% [at 19 µM]
same,"activity, negative = inhibition",[16],36.1% [at 19 µM]
same,activation,[17],1.63% [at 19 µM]
same,activation,[7],-0.411% [at 19 µM]
same,"activity change, negative = cytotoxicity",[8],-1.79% [at 15.8 µM]
same,activation (H2AX phosphorylation),[9],-0.41% [at 31.6 µM]
same,activation,[18],0.309% [at 15.8 µM]
same,"activity change, negative = cytotoxicity",[10],2.27% [at 31.6 µM]
same,"activity change, positive = activation",[19],4.62% [at 19 µM]
same,"activity change, negative = cytotoxicity",[11],2.08% [at 15.8 µM]
same,"activity change, negative = cytotoxic",[14],4.73% [at 15.8 µM]
same,cytotoxicity,[12],-1.2% [at 15.8 µM]
same,"activity change, negative = cytotoxic",[13],2.22% [at 15.8 µM]
O=C(CS)OCCOC(=O)CS,Potency,[1],inactive
same,Potency,[2],inactive
same,Potency,[3],inactive
same,Potency,[4],inactive
same,Potency,[6],inactive
same,Potency,[15],inactive
same,Potency,[16],inactive
same,Potency,[7],inactive
same,Potency,[9],inactive
same,outcome,[18],inactive
same,Potency,[10],inactive
same,"activity change, positive = activation",[19],-27.9%
same,Potency,[11],inactive
same,Potency,[14],inactive
same,Potency,[12],inactive
same,Potency,[13],inactive
CC(=O)N(c1onc(C)c1C)S(=O)(=O)c1ccc(N)cc1,Potency,[1],inactive
same,Potency,[2],inactive
same,Potency,[3],inactive
same,Potency,[4],inactive
same,Potency,[5],inactive
same,Potency,[6],inactive
same,Potency,[7],inactive
same,Potency,[8],inactive
same,Potency,[9],inactive
same,Potency,[10],inactive
same,Potency,[11],inactive
same,Potency,[14],inactive
same,Potency,[12],inactive
same,Potency,[13],inactive
CC(=O)Oc1ccc(C(=C2CCCCC2)c2ccc(OC(C)=O)cc2)cc1,Potency,[1],inactive
same,Potency,[2],inactive
same,Potency,[3],inactive
same,Potency,[4],inactive
same,Potency,[5],inactive
same,Potency,[15],inactive
same,Potency,[7],inactive
same,Potency,[8],inactive
same,Potency,[9],inactive
same,outcome,[18],inactive
same,Potency,[10],inactive
same,Potency,[11],inactive
same,Potency,[14],inactive
same,Potency,[12],inactive
same,Potency,[13],inactive
Cc1ccc(Nc2nccc(N(C)c3ccc4c(C)n(C)nc4c3)n2)cc1S(N)(=O)=O,Potency,[1],29.8 µM (active)
same,Potency,[2],30.9 µM (active)
same,Potency,[3],inactive
same,Potency,[4],inactive
same,Potency,[5],inactive
same,Potency,[6],4.73 µM (active)
same,Potency,[16],23.7 µM (active)
same,Potency,[17],inactive
same,Potency,[8],inactive
same,Potency,[9],inactive
same,outcome,[18],inactive
same,Potency,[10],inactive
same,"activity change, positive = activation",[19],-54.4% [at 42.5 µM]
same,Potency,[11],inactive
same,Potency,[12],inactive
same,Potency,[13],inactive

# Source: PubChem BioAssay (Tox21)
